Data taken from PubChem BioAssay (NCI).
The panel holds about 79,000 compounds, 15% with a hit somewhere; the sample as a whole holds those more often. Active and inactive are the calls of the source. No stated cut-off is given here; in the data, active means growth inhibition above about 70%; inactive means the rest.

Legend:
[1] = NCI Yeast Anticancer Drug Screen. Data for the rad50 strain (AID 155);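 further: 0% = growth of vehicle-only cultures of the same strain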; details: S. cerevisiae rad50 strain growth inhibition; at 50.0 µM; stronger effect = higher value
In short: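 A DNA repair-deficient yeast mutant serves as the test organism; compound-induced growth inhibition is calculated against vehicle-treated cells.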

[2] = NCI Yeast Anticancer Drug Screen. Data for the mec2-1 strain (AID 157); details: S. cerevisiae mec2-1 strain, at 50.0 µM, stronger effect = higher value
In short: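 Yeast mec2-1 mutant treated with compound. Readout: growth inhibition vs vehicle controls.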

[3] = NCI Yeast Anticancer Drug Screen. Data for the sgs1 mgt1 strain (AID 161);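 further: 0% = growth of cultures given vehicle only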; details: S. cerevisiae sgs1 mgt1 strain, at 50.0 µM, stronger effect = higher value
In short: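 Test agents were incubated with a DNA-repair-mutant yeast strain. Growth was then read and compared against vehicle-treated controls.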

[4] = NCI Yeast Anticancer Drug Screen. Data for the cln2 rad14 strain (AID 165);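 further: 0% = growth equal to vehicle treated cultures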; details: S. cerevisiae cln2 rad14 strain, at 50.0 µM, stronger effect = higher value
In short: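 cln2 rad14 yeast strain; compound exposure; growth inhibition read vs vehicle controls.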

[5] = NCI Yeast Anticancer Drug Screen. Data for the bub3 strain (AID 167); details: S. cerevisiae bub3 mutant strain, at 50.0 µM, stronger effect = higher value
In short: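 Inhibition values come from growth of compound-treated mutant yeast normalised to vehicle-treated controls.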

[6] = NCI Yeast Anticancer Drug Screen. Data for the mlh1 rad18 strain (AID 175); details: S. cerevisiae mlh1 rad18 strain growth inhibition; at 50.0 µM; stronger effect = higher value
In short: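 Yeast w/ defined DNA-repair lesions; compound exposure; growth vs vehicle controls → % inhibition.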

Measured: growth inhibition

CC1=C/C(=N\O)C(C(O)(C(F)(F)F)C(F)(F)F)C(C)(C)C1 (configuration not stated)
inactive: [1] -37.7% | [2] -39% | [3] -17.4% | [4] -12.5% | [5] -7.35% | [6] 2.9%

O=[N+]([O-])C(=C(N1CCCCC1)N1CCCCC1)/C(Cl)=C(\Cl)Br
inactive: [1] -31.5% | [2] 11.2% | [3] 2.7% | [4] -2% | [5] -7.15% | [6] -1.45%

CCOc1ccc(NC(=O)COc2ccc(Cl)cc2Cl)cc1
inactive: [1] 14.9% | [2] 22.3% | [3] 23.5% | [4] 18.4% | [5] 26.1% | [6] 14.9%

Cc1ccccc1NP1(Nc2ccccc2C)=NP(Nc2ccccc2C)(Nc2ccccc2C)=NP(Nc2ccccc2C)(Nc2ccccc2C)=NP(Nc2ccccc2C)(Nc2ccccc2C)=N1
inactive: [1] 0.8% | [2] -0.9% | [3] 23.6% | [4] -5.3% | [5] -6.95% | [6] -9.7%

COc1ccccc1N=Nc1c(C)nc(N)nc1-c1ccccc1
inactive: [1] 23.1% | [2] 10.4% | [3] 25.9% | [4] 7.9% | [5] 4.6% | [6] 23.6%

CC(C)(C)S(=O)(=O)CCCCl
inactive: [1] 12.8% | [2] -13.9% | [3] -1.65% | [4] -8.5% | [5] 13.2% | [6] 13.5%

CCCCCCCCCCCCCCCCCC(=O)NCCCNCCCNC(=O)CCCCCCCCCCCCCCCCC
inactive: [1] -10.9% | [2] -21.4% | [3] -12.2% | [4] 7.55% | [5] -17.5% | [6] -13.6%

CN(C)c1ccc(/C=C(\C#N)c2c(Br)cccc2Br)cc1
inactive: [1] -20.1% | [2] -18.8% | [3] -3.65% | [4] -42.8% | [5] 3.1% | [6] -14.7%

CN1C(=O)C(O)(CC(=O)c2ccccc2)c2ccccc21 (configuration not stated)
inactive: [1] 0.15% | [2] 17.7% | [3] 3.3% | [4] -23.9% | [5] 23.4% | [6] -5.65%

Cc1c2cnccc2c(C)c2c1c1ccccc1n2CCNCc1ccccc1
active: [1] 98.2% | [3] 92.7%
inactive: [2] 50.4% | [4] -7.75% | [5] 1.15% | [6] 66.7%

O=c1cc(O)nc2cn[nH]n12
inactive: [1] 4.8% | [2] -22.4% | [3] 7.65% | [4] 13.4% | [5] -3.45% | [6] 1.6%

CCOC(=O)c1c(N)[nH]c(SSc2[nH]c(N)c(C(=O)OCC)c2C(=O)OCC)c1C(=O)OCC
inactive: [1] 25.6% | [2] 3.85% | [3] 30.3% | [4] 13.7% | [5] 17.8% | [6] 20.3%

CN=C(NN)NS(=O)(=O)c1cc(C)c(Cl)cc1S
inactive: [1] -12.6% | [2] -22.8% | [3] -11.7% | [4] -10.9% | [5] 3.4% | [6] 7.05%

Oc1c(Cl)cc(N=Cc2ccc(N(CCCCl)CCCCl)cc2Cl)cc1Cl
inactive: [2] 41% | [5] 54.7%
active: [1] 84.6% | [3] 93.7% | [4] 75.2% | [6] 84%

O=C1CS/C(=N/C(=O)Nc2ccc(Cl)cc2)N1
inactive: [1] -1.9% | [2] 32.5% | [3] 16.1% | [4] -9.55% | [5] -6.95% | [6] 14.5%

COC(=O)c1nc(SC)[nH]c1CC(N)=O
inactive: [1] 43.5% | [2] 22.4% | [3] 20.5% | [4] -22.8% | [5] 32.7% | [6] -15.2%

O=C(OCOC(=O)c1ccccc1)c1ccccc1
inactive: [1] -23.1% | [2] -5.95% | [3] -8.6% | [4] -18.5% | [5] -4.7% | [6] -6.55%

Nc1ccc(I)cn1
inactive: [1] -3.35% | [2] 5.7% | [3] -3.65% | [4] -11.7% | [5] 14.6% | [6] -3.95%

CC(=O)Nc1c(C)cc(C)cc1[N+](=O)[O-]
inactive: [1] 8.05% | [2] 7.15% | [3] -12.9% | [4] 2.65% | [5] 6.4% | [6] 22.1%

CCOc1ccccc1NC(=O)C1=C(C)NC(C)=C(C(=O)Nc2ccccc2OCC)C1c1ccc([N+](=O)[O-])cc1
inactive: [1] -20.3% | [2] 27.2% | [3] -3% | [4] -4.9% | [5] 30.8% | [6] -7.2%

C[C@@]1(CO)CCc2c(c3ccccc3oc2=O)O1
inactive: [1] 2.2% | [2] 6.45% | [3] 9.55% | [4] 8% | [5] 1.8% | [6] -6.35%

O=C1CCN2C=CC=CC2=N1
inactive: [1] -14.6% | [2] -8.6% | [3] 2.15% | [4] -26.6% | [5] -19% | [6] 6.95%

COc1ccc(NC(=O)Nc2ccc(Cl)cc2C)cc1
inactive: [1] -13.4% | [2] -2.8% | [3] -11.6% | [4] -12.2% | [5] -12.5% | [6] -15.2%

Cc1cc(C(=O)CSC(=S)SC(C)(C)C)ccc1Cl
inactive: [1] 9.3% | [2] -30.1% | [3] -5.85% | [4] 4.45% | [5] -17.9% | [6] -5.2%

CCOC(=O)C(/C=C/c1cc(C)c(C)c(C)c1)(NC=O)C(=O)OCC
inactive: [1] -3.25% | [2] 2.55% | [3] 9.6% | [4] 5.75% | [5] 12.1% | [6] -1.3%

CCOC(=O)c1ccc(CSc2ccc(N)cc2)c([N+](=O)[O-])c1
inactive: [1] -0.6% | [2] 7.15% | [3] 17.4% | [4] 11.4% | [5] 2.3% | [6] 20.2%

Cc1cccc(C(=O)NNC(=O)c2ccc3ccccc3c2)c1
inactive: [1] -60.3% | [2] -49.7% | [3] -23.9% | [4] -3.6% | [5] -28.9% | [6] -33.2%

Cc1cc(N(CCC#N)S(=O)(=O)c2ccccc2)ccc1C=O
inactive: [1] 25.9% | [2] -34.1% | [3] 13.9% | [4] -9.05% | [5] -9.15% | [6] -4.15%

N#CCC(=O)NCCc1ccccn1
inactive: [1] -6.75% | [2] -3.7% | [3] -13.8% | [4] -44.6% | [5] 10.2% | [6] -9.05%

Cc1ccc(CN(C)N=Nc2ccc(C#N)cc2)cc1
inactive: [1] 2.55% | [2] 34.2% | [3] 45.6% | [4] 12.1% | [5] 65.3% | [6] 6.7%

Cc1cc(Cl)ccc1NC(=O)CCCC(=O)C1CCC/C1=N\NC(=O)CC#N (configuration not stated)
inactive: [1] -33.2% | [2] 9.7% | [3] -7.25% | [4] 8.95% | [5] 5.7% | [6] -12.3%

c1ccc(Nc2nnc(-c3nsc4ccccc34)o2)cc1
inactive: [1] -34.5% | [2] -40.9% | [3] -42.8% | [4] -1.4% | [5] -31.9% | [6] -35.9%

CCC(C)NS(=O)(=O)c1ccc(Cl)cc1 (configuration not stated)
inactive: [1] 18.4% | [2] 9.55% | [3] 6.45% | [4] 8.6% | [5] 5.85% | [6] 3.7%

CCN(CC)C(C)(C)C(=O)/C=C/c1ccc(C)cc1
inactive: [1] 5.45% | [2] -3.75% | [3] -16.5% | [4] 12.3% | [5] 5.75% | [6] 43.1%

CCOC(NC(=O)CC)(C(F)(F)F)C(F)(F)F
inactive: [1] 4.3% | [2] -24.6% | [3] -49.9% | [4] -3.4% | [5] 1.85% | [6] -36.9%

c1ccc(-c2cccc(-c3cccc(-c4ccccc4)c3)c2)cc1
inactive: [1] 18.1% | [2] 0.6% | [3] 7.5% | [4] -47.9% | [5] 16.8% | [6] -6.65%

Cc1ccc(-c2n[nH]c(=O)n2N2C(=O)C=CC2=O)cc1
inactive: [1] -9.05% | [2] -20.6% | [3] -26.3% | [4] -1.2% | [5] -15.4% | [6] -59.9%
